# Experimental data reported in the supplement of paper PMC6555819.
# Legend:
# Experiment in all cases: PBM binding z-score (relative to random genomic background probes); higher = stronger binding; sequences stand for … in GC…GCGATTGACAGCGTAGAATGAAGG
# [1] = tested on: LXRa homodimer (NR concentration 270 nM)
# Outline: (§1)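 Each nuclear receptor dimer, without ligand, was incubated for 1 h on custom Agilent 4×180K protein-binding microarrays. Binding was detected with antibodies against each partner (one per run), and scanned fluorescence was regression-normalized. The binding z-scores are referenced to random human genomic background probes.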
# [2] = tested on: LXRb homodimer (NR concentration 270 nM)
# Outline: as §1
# [3] = tested on: PPARg:RXRa (NR concentration 180 nM, RXRa partner concentration 90 nM)
# Outline: as §1
# [4] = tested on: PPARg:RXRa 270nM:90nM, anti-RXR (NR concentration 270 nM, RXRa partner concentration 90 nM)
# Outline: as §1
# [5] = tested on: PPARg:RXRa 30nM:10nM, anti-RXR (NR concentration 30 nM, RXRa partner concentration 10 nM)
# Outline: as §1
# [6] = tested on: PPARg:RXRa 90nM:30nM, anti-RXR (NR concentration 90 nM, RXRa partner concentration 30 nM)
# Outline: as §1
# [7] = tested on: PPARg:RXRa DBDmut IVT, anti-RXR (DBD mutation: RXRa K156A/R161A, NR concentration 270 nM, RXRa partner concentration 90 nM)
# Outline: as §1
Sequence,PBM binding z-score [1],PBM binding z-score [2],PBM binding z-score [3],PBM binding z-score [4],PBM binding z-score [5],PBM binding z-score [6],PBM binding z-score [7]
ATCGAAAGGTCATGAGGTGAGTATACAGAAAGGC,4.02,2.52,9.07,7.95,5.41,7.18,4.25
CAAACGAGGTCACCGGAAGGTCAAAGTCCGCATG,6.35,2.17,9.26,8.2,5.78,7.55,6.23
ATCGAAAGGTCAAAGGTGAGTATACCCACCCGAA,4.82,4.53,,8.89,6.69,8.79,4.23
CGTTCAAGGTCAAAGGTCAGTGAAGAGATGACGG,4.39,2.52,,9.86,11.2,11.5,5.39
CCTCGGAGGTCAACAGGAGGTCAGAGCTGCCAGA,4.43,1.49,6.66,6.55,2.94,5.21,3.21
CGTACAAGGTCAAAGGTCAGTGAAGAGATGACGG,3.43,2.4,,10.1,11.2,11.9,5.32
CGTCAAAGGTCAATGCTAGGTCAGTGAAAGCATT,4.73,3.46,8.14,8.21,5.21,7.67,4.79
CGTCAAAGGTCAACTAAGGTAACGTAAAGCACGC,3.42,4.64,9.18,8.77,6.39,8.42,5.01
GCTTAGGGGTCAAAGGTTATAGCATGAATAGAAT,1.95,2.82,11.8,9.66,9.13,10.2,5.79
CAAACAAGGTCAAAGGTCAAAGTCGAGCCAACCA,6.4,4.04,13.5,11,13.5,13.5,6.43
CCTTAGGGGTCAAGGTTATAGCACGGGTGGTACG,1.33,1.15,8.58,7.98,5.01,7.42,3.07
TATACGGGGTCAAAGGCCAGAGTACGAATGTCGA,4.73,5.42,,9.09,7.56,9.05,4.38
TTACCAAGGTCAAAGGTCGTTGATGCACGCCTTG,4.68,1.83,,8.91,8.91,10.4,4.35
TCTCGGAGGTCACGAAAGGTCAGAGCTCGACATC,6.78,2.06,8.27,7.76,5.31,7.09,4.43
CGTCAAAGGTCAAGGTCAGTGAAAGAGACTCGAA,3.09,3.05,,8.78,6.2,8.38,4.74
ATCGAAAGGTCAAGGTGAGTATAGAGAAAGGGAA,2.78,3.58,8.08,7.77,5.24,7.07,3.34
CAAACGAGGTCAAGGTCAAAGTCGGTTTGTGCCA,4.79,2.41,9.01,7.98,5.75,7.37,6.4
GCTTACGGGTCAAAGGTCATAGCATGAATAGAAT,4.02,1.77,,10.4,12.9,12.5,5.72
ATCGAAAGGTCAACGAGGTGAGTATACACCGTTT,4.35,3.41,8.38,7.87,5.13,7.2,3.84
